# Measured values as given in PubChem BioAssay AID720690 (Broad Institute, 2013).
# Entries with a potency or affinity are not part of this list. The source made the active and inactive calls.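 Rule for the calls: active = every repeat run showing a signal drop whose fitted half-maximal concentration is at most twice the top tested concentration; inconclusive = repeat runs disagree, or flat partial drop, or poor fit; inactive = the rest.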
# Experiment: HEK293T cytotoxicity, dose response, cytotoxicity control for miR-122 modulator project, cell-based, activator set, cherry-pick (AID 720690);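 note: 0% = neutral control wells and -100% = MG132 cytotoxic control wells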
# Details: HEK293T viability, CellTiter-Glo luminescence, 48 h; series mostly up to 26 µM; activity change, negative = cytotoxicity: at the top concentration
row,SMILES,"activity change, negative = cytotoxicity"
1,CCCNC(=O)C[C@@H]1CC[C@@H]2[C@H](COc3ccc(NS(=O)(=O)c4ccccc4C)cc3C(=O)N2C)O1,-12.3% (inactive)
2,COCC(=O)Nc1ccc2c(c1)C(=O)N(C)[C@@H]1CC[C@H](CC(=O)Nc3cn(C)nc3C)O[C@H]1CO2,-4.99% (inactive)
3,CN1C(=O)c2cc(NC(=O)Nc3ccccc3F)ccc2OC[C@@H]2O[C@H](CC(=O)O)CC[C@@H]21,-1.17% [at 23.5 µM] (inactive)
4,C[C@@H]1CN([C@@H](C)CO)S(=O)(=O)c2ccc(C#CC3(O)CCCC3)cc2O[C@@H]1CN(C)C(=O)c1cccnc1,-6.13% (inactive)
5,O=C(Nc1ccccc1F)N1C[C@H]2[C@@H](c3ccccc31)[C@@H](CO)N2C(=O)C1CC1,-1.84% (inactive)
6,O=C(CC(F)(F)F)N1C[C@H]2[C@@H](c3ccccc31)[C@H](CO)N2C(=O)Cc1cccnc1,-9.44% (inactive)
7,O=C(Cn1c(=O)c2ccccc2n(CC(=O)N2CCCCC2)c1=O)N1CCCCC1,-30.5% (inactive)
8,Cc1nc(C)c(C(=O)Nc2ccc(Oc3ccccc3)cc2)o1,-11.6% (inactive)
9,CNC(=O)C[C@H]1CC[C@@H]2[C@@H](COc3ccc(NC(=O)c4cccc(OC)c4)cc3C(=O)N2C)O1,-16.4% (inactive)
10,CCCC(=O)Nc1ccc2c(c1)C(=O)N(C)[C@H]1CC[C@@H](CC(=O)NCCN3CCCCC3)O[C@H]1CO2,-9.56% [at 23.5 µM] (inactive)
11,Cc1ccc(-c2nc(C(Cl)Cl)c3ccccc3n2)cc1,-34.8% (inactive)
12,CCCC#Cc1ccc2c(c1)O[C@H](CN(C)C(=O)c1ccncc1)[C@H](C)CN([C@@H](C)CO)S2(=O)=O,2.83% (inactive)
13,CN1C(=O)c2cc(NC(=O)Cc3ccccc3)ccc2OC[C@@H]2O[C@@H](CC(=O)O)CC[C@H]21,-1.92% [at 23.5 µM] (inactive)
14,Cc1cc(C(=O)Nc2ccc3c(c2)C(=O)N(C)[C@H]2CC[C@H](CC(=O)N[C@H](C)c4ccccc4)O[C@H]2CO3)no1,-17.2% (inactive)
15,CCCNC(=O)C[C@H]1CC[C@@H]2[C@H](COc3ccc(NC(=O)c4cccs4)cc3C(=O)N2C)O1,3.1% (inactive)
16,Cc1cc(C)cc(Oc2ccc(NC(=O)C3CC=CCC3C(=O)O)cc2)c1 (centres undefined),-6.22% (inactive)
17,C[C@@H]1CN([C@@H](C)CO)S(=O)(=O)c2ccc(-c3ccc(C(=O)N(C)C)cc3)cc2O[C@@H]1CN(C)C(=O)C1CCC1,-6.11% (inactive)
18,c1ccc(-n2nnnc2NCCc2c[nH]c3ccccc23)cc1,-12.3% (inactive)
19,CCn1nnnc1SCC(=O)Nc1nnc(C(C)C)s1,10.6% (inactive)
20,Cc1cc(C(=O)Nc2cccc(O)c2)co1,2.9% (inactive)

row,SMILES,"activity change, negative = cytotoxicity"
1,CCOc1ccc2nc(NS(=O)(=O)c3cccs3)sc2c1,4.68% (inactive)
2,CCCNC(=O)Nc1ccc2c(c1)OC[C@@H](C)N(CCC)C[C@H](C)[C@H](OC)CN(C)C2=O,-5.94% (inactive)
3,COc1cccc(NC(=O)Nc2ccc3c(c2)C(=O)N(C)C[C@@H](OC)[C@@H](C)CN[C@H](C)CO3)c1,-1.4% [at 23.5 µM] (inactive)
4,Cc1ccccc1-c1ccc2c(c1)O[C@@H](CN(C)C(=O)Nc1ccc(F)cc1)[C@@H](C)CN([C@@H](C)CO)S2(=O)=O,-5% (inactive)
5,CCNC(=O)Nc1ccc2c(c1)C(=O)N(C)[C@H]1CC[C@H](CC(=O)NCCOC)O[C@@H]1CO2,-2.1% (inactive)
6,CO[C@H]1CN(C)C(=O)c2cc(NC(=O)c3ccccc3F)ccc2OC[C@@H](C)N(C)C[C@@H]1C,-1.08% (inactive)
7,COc1ccc2[nH]c(C(=O)O)c(NS(=O)(=O)c3ccc(Cl)s3)c2c1,-13.1% (inactive)
8,c1ccc(CCNc2nnnn2-c2ccccc2)cc1,-6.71% (inactive)
9,CCS(=O)(=O)Nc1ccc2c(c1)C(=O)N(C)C[C@@H](OC)[C@H](C)CN(CC1CCCC1)[C@H](C)CO2,-3.76% (inactive)
10,COc1ccc(CN2CCN(Cc3cccn3-c3ncccn3)CC2CCO)c(C)c1C (centres undefined),5.96% (inactive)
11,C[C@@H]1CN([C@@H](C)CO)C(=O)c2cc(NC(=O)Nc3cccc4ccccc34)ccc2O[C@@H](C)CCCCO[C@H]1CN(C)CC1CCCCC1,-14% [at 12 µM] (inactive)
12,Cc1ccc(S(=O)(=O)Nc2ccc3c(c2)C(=O)N(C)[C@@H]2CC[C@@H](CC(=O)NCCc4ccncc4)O[C@@H]2CO3)cc1,-7.64% (inactive)
13,N=c1c2c(-c3ccccc3)c(-c3ccccc3)n(Cc3ccccc3)c2ncn1CCCO,-20.2% (inactive)
14,CCNC(=O)C[C@H]1CC[C@H]2[C@H](COc3ccc(NS(C)(=O)=O)cc3C(=O)N2C)O1,-1.77% (inactive)
15,CCOc1cc(-c2nccc3cc(OC)c(OC)cc23)cc(OCC)c1OCC,-21.8% (inactive)
16,CN(C[C@H]1N[C@@H](CO)[C@H]1c1ccc(-c2cccc(F)c2)cc1)C(=O)C1CCC1,0.717% (inactive)
17,COc1ccccc1C(=O)N1C[C@@H]2[C@H](c3ccccc31)[C@H](CO)N2CC1CCCC1,-27.2% (inactive)
18,CN1C(=O)c2cc(NC(=O)Cc3ccccc3)ccc2OC[C@H]2O[C@@H](CC(=O)NC3CCC3)CC[C@H]21,1.24% (inactive)
19,O=C(C1CCOCC1)N1C[C@H]2[C@@H](c3ccccc31)[C@@H](CO)N2Cc1ccccc1,-2.48% (inactive)
